Many of the other results were omitted from the sample, so hits are more common in it than they were.
TbREL1 primary = TbREL1 RNA ligase inhibitors, primary screen, biochemical, FRET fluorescence | RNA-editing ligase 1, mitochondrial (Trypanosoma brucei brucei), P86926 | TbREL1 RNA ligation | 0.49% of 89,000 active | inhibition, % at 9.66 µM;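 active = inhibition above the mean inhibition across all screened compounds plus 3 SD, cut at about 11% in these data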
Target sequence (P86926 whole entry, looked up): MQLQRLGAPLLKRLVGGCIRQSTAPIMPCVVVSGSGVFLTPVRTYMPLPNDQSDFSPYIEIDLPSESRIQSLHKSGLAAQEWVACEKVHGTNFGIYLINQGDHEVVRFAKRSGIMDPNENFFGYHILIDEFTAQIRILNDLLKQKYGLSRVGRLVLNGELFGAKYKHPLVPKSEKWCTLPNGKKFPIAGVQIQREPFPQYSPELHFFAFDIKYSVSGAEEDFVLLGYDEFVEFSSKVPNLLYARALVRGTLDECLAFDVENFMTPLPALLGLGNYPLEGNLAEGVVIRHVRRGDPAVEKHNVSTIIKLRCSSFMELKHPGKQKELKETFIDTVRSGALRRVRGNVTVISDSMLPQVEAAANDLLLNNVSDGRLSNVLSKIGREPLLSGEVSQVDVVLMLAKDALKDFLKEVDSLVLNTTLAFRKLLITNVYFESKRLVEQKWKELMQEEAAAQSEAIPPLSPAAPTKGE
TbREL1 conf = TbREL1 RNA ligase inhibitors, confirmation, biochemical, FRET fluorescence, triplicate | shares compounds with TbREL1 primary | TbREL1 RNA ligation | inhibition, % at 9.66 µM | 37% of 390 active;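 active = mean inhibition across replicates above a set limit taken from the earlier primary screen, cut at about 11% in these data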
Each line names hits and unclear results; the compound was inactive in the other large screens (follow-up assays come after a bar, where shown).

COC(=O)[C@]12C[C@H](CC(=O)N3CCN(C(=O)C4CC4)CC3)C(=O)N(Cc3cccc4ccccc34)C1=C[C@H](COCc1ccccc1)O[C@@H]2C	none
C[C@H]1[C@@H](OC(=O)NCc2ccccc2)CC[C@@]23CCCN2C(=O)CCC[C@@H]13	none
S=C1Nc2ccccc2Sc2ccc(Cl)cc21	none
CCN(Cc1ccccc1)S(=O)(=O)c1ccc(C(=O)N(CCCN(C)C)c2nc3ccc(F)cc3s2)cc1	none
C#CCOCCOCCOCCNc1nc(N2CCN(C(=O)[C@H]([C@@H](C)CC)n3cc([C@@H](N)CC(C)C)nn3)CC2)nc(N2CCN(C(=O)[C@H](Cc3ccc(O)cc3)n3cc([C@@H](N)CC(C)C)nn3)CC2)n1	none
CC(=O)Nc1sc2c(c1-c1nc3ccccc3s1)CCCNC2	none
C=CCN=C1NC(c2ccc(C(F)(F)F)cc2)C(C(=O)OC)=C(C)N1Cc1ccccc1C(F)(F)F (stereo not given)	none
COC(=O)C1=C(C)N(Cc2ccccc2C(F)(F)F)C(=NCc2ccc(OC)cc2)NC1c1cccc(F)c1 (stereo not given)	TbREL1 primary 14 | TbREL1 conf 19
O=C(Nc1ccc(F)c(Cl)c1)c1ccccc1	none
CCOC(=O)C1(Cc2ccccc2)CCN(Cc2ccc(C)cc2)CC1	none
O=S1(=O)c2ccc(N3CCC[C@@H]3CO)cc2O[C@@H]2CCN1C2	none
C=CCNCCOCCOc1ccc(C)cc1Br	none
N=c1n(CCO)c2ccccc2n1CCN1CCCCC1	none
COc1ccc(Cn2ccc3ccc(-c4ccc5ccn(Cc6ccccc6F)c5c4)cc32)cc1	none
COc1ccc2c(c1)N[C@@](CCNC=O)(c1[nH]c3ccccc3c1CCNC=O)C2=O	none
CCCCN1CCS(=O)(=O)N(Cc2cn(Cc3cccc(Cl)c3)nn2)C(C(=O)OC)C1 (stereo not given)	none
COC(=O)C1=C(C)N(Cc2ccccc2)C(=O)N[C@H]1c1cccc(F)c1	none
COc1ccc(C2Nc3ccccc3C(=O)N2Cc2ccco2)cc1COc1ccccc1C (stereo not given)	none
Cc1ccc(S(=O)(=O)N2CCCC2C(=O)N2CCc3ccccc3C2)cc1 (stereo not given)	none
O=C(N[C@H](C(=O)N1CCC[C@H]1C(=O)NC1CCCC1)C1CCCCC1)c1ccccc1	none
CCOc1ccc2nc(N(CCCN(C)C)C(=O)c3ccc(S(=O)(=O)N4CCCC4)cc3)sc2c1	none
O=[N+]([O-])c1cc(-c2csc(NCCc3nc4cc(C(F)(F)F)ccc4n3CCCO)n2)ccc1Cl	TbREL1 primary 19 | TbREL1 conf inactive
CCC[C@H]1[C@@H](OC(=O)NCc2ccc(Cl)c(Cl)c2)CC[C@@]23CCCN2C(=O)CCC[C@@H]13	TbREL1 primary 13 | TbREL1 conf inactive
CCC[C@H]1[C@@H](NCC2CCCCC2)CC[C@@]23CCCN2C(=O)CCC[C@@H]13	none
O=C(Nc1ccc(Cl)cc1)C(Cl)C(=O)c1ccccc1 (stereo not given)	TbREL1 primary 12 | TbREL1 conf inactive
COC(=O)C1=C(C)N(Cc2ccc(Cl)cc2)C(=S)NC1c1ccc(Cl)cc1 (stereo not given)	none
Cc1ccc2nc(N(CCCN(C)C)C(=O)c3ccc4c(c3)CCCC4)sc2c1	none
CCCCOc1ccc(C(=O)n2ccc3ccc(-c4ccc5ccn(Cc6ccccc6)c5c4)cc32)cc1	none
COC(=O)C1=C(C)N(Cc2ccccc2)C(=NCc2ccccc2)N[C@H]1c1ccccc1	none
COC(=O)C(CC(=O)c1ccccc1)CC(=O)c1ccccc1	none
CCOC(=O)[C@@]12CCC3=C1N(CCC3)C(=O)[C@H](CC(=O)NCCCCc1ccccc1)C2	none
C[C@H]1[C@@H](OC(=O)NCc2ccccc2Cl)CC[C@@]23CCCN2C(=O)CCC[C@@H]13	none
CC(=O)N(C)c1ccc(NC(=O)/C=C/c2ccccc2Cl)cc1	none
COc1ccc(-c2nnc(SCC(=O)NN=Cc3c(O)ccc4ccccc34)n2-c2ccc(OC)cc2)cc1	none
CCOc1ccc(S(=O)(=O)N(C)c2ccc(OCC(=O)Nc3ccc4[nH]c(=O)[nH]c4c3)cc2)cc1	TbREL1 primary 11 | TbREL1 conf inactive
C#CCOCCOCCOCCNc1nc(N2CCOCC2)nc(N2CCN(C(=O)[C@H](CCC(=O)O)n3cc(C(N)CC(C)C)nn3)CC2)n1 (stereo not given in full)	none
CCn1c2ccccc2c2cc(NC(=O)COC(=O)c3cc(F)ccc3F)ccc21	none
O=C(O)CN1C(=O)C2C3C=CC(C2C1=O)C1C(=O)N(CC(=O)O)C(=O)C31 (stereo not given)	none
O=C(NCc1ccccc1Cl)C1CCC(=O)N(CC2CCCCC2)C1 (stereo not given)	none
C=CCN=C1NC(c2ccc(F)cc2)C(C(=O)OC)=C(C)N1Cc1ccccc1C(F)(F)F (stereo not given)	TbREL1 primary 14 | TbREL1 conf 14
CCCC1CCC2(CCCN2CCOC(=O)Nc2ccc(OC)cc2)CC1 (stereo not given)	none
COC(=O)C1=C(C)N(Cc2ccc(C(F)(F)F)cc2)C(=NCc2ccccc2C(F)(F)F)NC1c1ccc(Cl)cc1 (stereo not given)	TbREL1 primary 11 | TbREL1 conf 16
CC1CN(CC(O)COC(c2ccccc2)c2ccccc2)CC(C)O1 (stereo not given)	none
CCC[C@H]1[C@@H](NC(=O)C2CCCCC2)CC[C@@]23CCCN2C(=O)CCC[C@@H]13	TbREL1 primary 36 | TbREL1 conf inactive
CN1CCN(CCOc2ccc(Cl)c(Cl)c2)CC1	none
Cc1ccc(C(C)C)c(OCCNCCc2ccccc2)c1	TbREL1 primary 13 | TbREL1 conf 15
COc1ccc(C(=O)Nc2cc(Cl)c(Br)cc2C(=O)O)cc1	none
CCN1C(=NCC(C)C)N[C@@H](c2cccc(C(F)(F)F)c2)C(C(=O)OC)=C1C	none
O=C(CNS(=O)(=O)c1ccc(Cl)s1)N1CCN(c2ccccn2)CC1	none
CCN1C(=NCc2ccc(OC)cc2)N[C@@H](c2ccccc2)[C@H](C(=O)OC)[C@H]1C	none
C#CCOCCOCCOCCNc1nc(N2CCN(C(=O)[C@H]([C@@H](C)CC)n3cc([C@@H](N)CC(C)C)nn3)CC2)nc(N2CCN(C(=O)[C@H]([C@@H](C)CC)n3cc([C@@H](N)CC(C)C)nn3)CC2)n1	TbREL1 primary 11 | TbREL1 conf inactive
Cc1ccc(N2C(=O)c3ccc(C(=O)O)cc3C2=O)cc1C	none
O=C1N(c2ccccc2)CC2CC(c3ccccc3)N3CCCC123 (stereo not given)	none
CC1(C)CC(NC(=O)c2cccc(S(=O)(=O)N(Cc3ccccc3)c3ccccc3)c2)CC(C)(C)N1	TbREL1 primary 13 | TbREL1 conf inactive
C[C@@H](CN1C2=NC[C@H](Cc3ccccc3)N2C[C@H]1Cc1ccc(O)cc1)NC(=O)CCC1CCCCC1	none
Nc1cccc(S(=O)(=O)c2cccc(N)c2)c1	none
COC(=O)[C@]12C[C@H](CC(=O)NCc3cccc(C(F)(F)F)c3)C(=O)N(Cc3ccco3)C1=C[C@H](COCc1ccccc1)O[C@@H]2C	none
CCCCNC(=O)N1CCC(c2nc3ccc(Cl)cc3[nH]2)CC1	none
OCCOCCn1c(CCNc2nc(-c3ccc(F)cc3)cs2)nc2cc(C(F)(F)F)ccc21	none
